Measured values as given in PubChem BioAssay (Tox21).
Inconclusive results are not listed. Active and inactive are the calls of the source. Unless noted, calls follow the shape of the full dose curve.

Key:
[1] = Nuclear factor erythroid 2-related factor 2/antioxidant responsive element (Nrf2/ARE) small molecule agonists: qHTS cell viability counter screen in human keratinocytes (AID 1919968; active = well fitted curve in the direction sought with a large enough effect in the repeat runs; an effect the other way counts as inactive or inconclusive; also: nearly all actives have a fitted effect of over 55% in size)
Method in brief: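 Stably transfected HaCaT (KeratinoSens), 1,500/well. Test agents in DMSO were applied for 23 h, 37 C/5% CO2. CellTiter-Fluor was incubated 1 h before the fluorescence read.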

[2] = Nuclear factor erythroid 2-related factor 2/antioxidant responsive element (Nrf2/ARE) small molecule agonists: luciferase reporter gene qHTS assay in human keratinocytes (AID 1919969); also: nearly all actives have a fitted effect of over 35% in size; also: potency is read from the fitted curve at half-maximal effect
[3] = target: Gonadotropin-releasing hormone receptor (Homo sapiens) (UniProt P30968); experiment: Human gonadotropin-releasing hormone receptor (GnRHR) small molecule agonists, calcium flux assay in GnRHR-HEK293 cells (AID 1920063); also: nearly all actives have a fitted effect of over 35% in size
Method in brief: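 Stable human GnRHR HEK293 line. 18 h plating, then calcium dye for 1 h at 37 C. Agonist-mode compound addition from DMSO stocks; fluorescence monitored 3 min.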

[4] = target: KiSS-1 receptor (Homo sapiens) (UniProt Q969F8); experiment: Human kisspeptin (KISS1R) small molecule agonists, calcium flux assay in KISS1R-HEK293 cells (AID 1920064; active = well fitted curve in the direction sought with a large enough effect in the repeat runs; an effect the other way counts as inactive or inconclusive)
Method in brief: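 After overnight (18 h) culture at 37 C/5% CO2, human KISS1R-HEK293 cells received calcium dye for 1 h, then test compound; emission at 540 nm (excitation 480 nm) was tracked for 3 min.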

[5] = G protein-coupled receptor (GPCR) small molecule agonists, calcium flux assay: HEK293 wild type cell line counter screen (AID 1920065)
Method in brief: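 Following 18 h incubation at 37 C/5% CO2, plates got calcium dye for 1 h; compounds, ATP or DMSO were then pinned in and fluorescence followed kinetically (480/540 nm).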

[6] = p53 small molecule agonists, cell-based qHTS assay with human liver microsomes (AID 1963577);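 also: p53 response element beta-lactamase reporter cells with liver microsomes plus NADPH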
Method in brief: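 HLM-supplemented p53RE-bla reporter assay: 16 h compound exposure at 37 C, microsomes and NADPH each 0.5 mg/mL final, read by fluorescence intensity.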

[7] = p53 small molecule agonists, cell-based qHTS assay with rat liver microsomes (AID 1963578)
Method in brief: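 Quantitative HTS of the Tox21 10K library: p53RE-bla cells, rat liver microsomes plus NADPH at 0.5 mg/mL final each, 16 h at 37 C, beta-lactamase fluorescence detection.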

[8] = p53 small molecule agonists, cell-based qHTS assay with human liver microsomes: qHTS cell viability counter screen (AID 1963579); also: nearly all actives have a fitted effect of over 45% in size
Method in brief: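 Viability of p53RE-bla cells is measured as CellTiter-Glo luminescence following a 16 h, 37 C incubation with compound, liver microsomes from human donors and NADPH.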

[9] = p53 small molecule agonists, cell-based qHTS assay with rat liver microsomes: qHTS cell viability counter screen (AID 1963580); also: nearly all actives have a fitted effect of over 45% in size
Method in brief: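 Luminescent ATP readout (CellTiter-Glo, 30 min at room temperature) reports viability of p53RE-bla HCT-116 cells after 16 h at 37 C with test compounds under metabolic activation by rat liver microsomes and NADPH at 0.5 mg/mL final each.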

[10] = p53 small molecule agonists, cell-based qHTS assay (AID 1963582; active = well fitted activation curve with a large enough effect in the signal ratio in the repeat runs, not every such curve was filed as active; the % refers to the signal ratio)
Method in brief: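 Measured: fluorescence from cleaved LiveBLAzer substrate. System: p53RE-bla cells, 16 h compound treatment at 37 C, 2 h substrate step at room temperature.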

[11] = target: Beta-2 adrenergic receptor (Homo sapiens) (UniProt P07550); experiment: Adrenergic beta2 receptor (ADRB2) small molecule agonists, cell-based qHTS assay (AID 1963593);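 also: CHO cells stably overexpressing human ADRB2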
Method in brief: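 CHO cells stably over-expressing ADRB2 were plated overnight at 37C, then dosed with compounds plus a stimulation mix containing 100uM IBMX and 25uM Ro-20-1724 for 0.5hr at room temperature. cAMP was measured by HTRF competition, 1hr.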

[12] = target: D(2) dopamine receptor (Homo sapiens) (UniProt P14416); experiment: Dopamine D2 receptor (DRD2) small molecule antagonists, cell-based qHTS assay (AID 1963595; active = well fitted inhibition curve with a large enough effect in the signal ratio in the repeat runs, with a control signal flat; the % refers to the signal ratio; also: potency is read from the fitted curve at half-maximal effect)
Method in brief: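 DRD2-HEK293; 0.1 mM Ro20-1724; cpd 10 min RT; NKH477 200 nM + quinpirole 12 nM, 30 min RT; HTRF cAMP (cAMP-d2/anti-cAMP cryptate), 665/620 nm ratio after 1 h.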

[13] = target: Muscarinic acetylcholine receptor M1 (Homo sapiens) (UniProt P11229); experiment: Cholinergic receptor muscarinic 1 (CHRM1) small molecule antagonists, cell-based qHTS assay (AID 1963588); also: nearly all actives have a fitted effect of over 40% in size
Method in brief: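 Compounds were tested at 15 concentrations in three independent runs. Dye-loaded CHRM1-CHO cells were exposed 5 min at room temperature before stimulation by acetylcholine added at 50nM. Intracellular calcium was read kinetically on FDSS for 3 min.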

[14] = target: Muscarinic acetylcholine receptor M1 (Homo sapiens) (UniProt P11229); experiment: Cholinergic receptor muscarinic 1 (CHRM1) small molecule agonists, cell-based qHTS assay (AID 1963589); also: nearly all actives have a fitted effect of over 35% in size
Method in brief: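 Kinetic fluorescence (1 s intervals) of calcium-sensitive dye in human M1 CHO cells after compound addition; cells pre-incubated 18 h at 37 C/5% CO2 and dye-loaded 1 h.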

[15] = cAMP Responsive Elements (CRE) small molecule antagonists, cell-based qHTS assay (AID 1963591; active = well fitted inhibition curve with a large enough effect in the signal ratio in the repeat runs, not every such curve was filed as active; the % refers to the signal ratio)
Method in brief: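 Reporter line CRE-bla HEK 293T in dialyzed-FBS DMEM; cells preincubated 18 h, treated 3 h with compound plus NKH477 (0.25 uM final); LiveBLAzer FRET, 2 h RT.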

[16] = target: Beta-2 adrenergic receptor (Homo sapiens) (UniProt P07550); experiment: Adrenergic beta2 receptor (ADRB2) small molecule antagonists, cell-based qHTS assay (AID 1963592); also: series mostly up to about 92 µM; nearly all actives have a fitted effect of over 50% in size
Method in brief: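 Assay format: CHO-ADRB2 cells, 18-20hr seeding at 37C/5% CO2, then compound plus 1nM isoproterenol agonist mix for 0.5hr RT. Homogeneous time-resolved fluorescence cAMP detection after 1hr, expressed as 665/615 nm ratio.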

[17] = target: 5-hydroxytryptamine receptor 2A (Homo sapiens) (UniProt P28223); experiment: 5-hydroxytryptamine receptor 2A (HTR2A) small molecule antagonists, cell-based qHTS assay (AID 1963586); also: nearly all actives have a fitted effect of over 45% in size
Method in brief: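 CHO cells stably expressing human HTR2A were plated for 18 h at 37 C, then loaded with calcium dye for 1 h. Compounds were preincubated 5 min at room temperature before DOI (4 nM solution) was added. Kinetic fluorescence was read for 3 min.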

[18] = target: 5-hydroxytryptamine receptor 2A (Homo sapiens) (UniProt P28223); experiment: 5-hydroxytryptamine receptor 2A (HTR2A) small molecule agonists, cell-based qHTS assay (AID 1963587); also: nearly all actives have a fitted effect of over 30% in size
Method in brief: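 HTR2A-CHO cells, plated 18 h at 37 C/5% CO2, dye-loaded 1 h at 37 C; compounds in DMSO added by pin tool (agonist mode). Intracellular calcium flux read as kinetic fluorescence on FDSS over 2 min at 1 s intervals.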

[19] = target: D(2) dopamine receptor (Homo sapiens) (UniProt P14416); experiment: Dopamine D2 receptor (DRD2) small molecule agonists, cell-based qHTS assay (AID 1963594); also: nearly all actives have a fitted effect of over 35% in size
Method in brief: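 HEK293 cells stably expressing DRD2 were cultured 24 h at 37 C, then given Ro20-1724 (0.1 mM final) and compounds for 10 min at room temperature. NKH477 (200nM) was then added for 30 min. cAMP was read by HTRF.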

[20] = cAMP Responsive Elements (CRE) small molecule agonists, cell-based qHTS assay (AID 1963590)
Method in brief: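 Test agents in DMSO were incubated 3 h at 37 C/5% CO2 with CRE-bla HEK 293T cells seeded 18 h earlier; LiveBLAzer B/G FRET substrate was added and read after 2 h at room temperature.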

Measured: Potency

Chain of D(2) dopamine receptor (Homo sapiens) (P14416 whole entry, looked up): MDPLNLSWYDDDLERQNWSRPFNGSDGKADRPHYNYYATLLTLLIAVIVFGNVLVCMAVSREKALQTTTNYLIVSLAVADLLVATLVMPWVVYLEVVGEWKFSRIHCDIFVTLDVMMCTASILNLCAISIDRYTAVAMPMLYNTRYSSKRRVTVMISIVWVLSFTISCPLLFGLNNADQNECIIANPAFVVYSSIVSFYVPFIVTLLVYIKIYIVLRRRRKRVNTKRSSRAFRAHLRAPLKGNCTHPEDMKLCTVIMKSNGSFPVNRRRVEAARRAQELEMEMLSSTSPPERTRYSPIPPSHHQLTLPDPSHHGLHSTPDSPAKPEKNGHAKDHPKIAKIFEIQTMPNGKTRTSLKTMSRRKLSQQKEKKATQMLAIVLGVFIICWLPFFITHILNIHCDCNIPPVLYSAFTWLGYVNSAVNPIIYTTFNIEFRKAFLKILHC
Chain of Beta-2 adrenergic receptor (Homo sapiens) (P07550 whole entry, looked up): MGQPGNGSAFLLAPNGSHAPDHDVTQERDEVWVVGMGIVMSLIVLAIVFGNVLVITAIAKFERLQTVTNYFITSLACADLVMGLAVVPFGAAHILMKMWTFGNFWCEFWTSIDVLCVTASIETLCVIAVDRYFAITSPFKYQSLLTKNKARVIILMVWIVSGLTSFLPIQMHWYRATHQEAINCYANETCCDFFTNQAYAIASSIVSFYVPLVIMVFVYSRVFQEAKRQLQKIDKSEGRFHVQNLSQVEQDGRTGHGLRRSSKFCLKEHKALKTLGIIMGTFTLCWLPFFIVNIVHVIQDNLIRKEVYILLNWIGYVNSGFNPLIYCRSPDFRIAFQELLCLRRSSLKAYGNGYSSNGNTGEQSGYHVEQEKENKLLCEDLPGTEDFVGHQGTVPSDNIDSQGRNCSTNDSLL
Chain of KiSS-1 receptor (Homo sapiens) (Q969F8 whole entry, looked up): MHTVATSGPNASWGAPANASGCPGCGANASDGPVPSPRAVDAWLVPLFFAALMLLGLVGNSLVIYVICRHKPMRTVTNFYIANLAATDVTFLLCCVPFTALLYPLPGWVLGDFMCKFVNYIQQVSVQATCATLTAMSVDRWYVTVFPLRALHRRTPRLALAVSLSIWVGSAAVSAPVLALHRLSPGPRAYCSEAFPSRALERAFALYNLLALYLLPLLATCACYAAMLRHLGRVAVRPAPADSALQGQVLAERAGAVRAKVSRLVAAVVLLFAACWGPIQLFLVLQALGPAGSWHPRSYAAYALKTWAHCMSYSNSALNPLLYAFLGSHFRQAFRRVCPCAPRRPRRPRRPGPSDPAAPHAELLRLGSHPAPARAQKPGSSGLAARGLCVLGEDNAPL
Chain of 5-hydroxytryptamine receptor 2A (Homo sapiens) (P28223 whole entry, looked up): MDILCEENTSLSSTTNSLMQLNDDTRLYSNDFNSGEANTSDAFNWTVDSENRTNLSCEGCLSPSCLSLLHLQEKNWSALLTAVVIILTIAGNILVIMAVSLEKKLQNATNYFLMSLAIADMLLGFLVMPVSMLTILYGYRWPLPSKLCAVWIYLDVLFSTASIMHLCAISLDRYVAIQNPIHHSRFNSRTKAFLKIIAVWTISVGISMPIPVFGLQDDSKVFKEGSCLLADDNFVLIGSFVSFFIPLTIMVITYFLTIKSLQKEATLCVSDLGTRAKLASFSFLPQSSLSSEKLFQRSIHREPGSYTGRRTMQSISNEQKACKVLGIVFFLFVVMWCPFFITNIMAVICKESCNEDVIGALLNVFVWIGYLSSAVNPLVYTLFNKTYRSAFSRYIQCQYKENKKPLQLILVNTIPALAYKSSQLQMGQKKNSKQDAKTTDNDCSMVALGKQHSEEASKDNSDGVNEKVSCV
Chain of Gonadotropin-releasing hormone receptor (Homo sapiens) (P30968 whole entry, looked up): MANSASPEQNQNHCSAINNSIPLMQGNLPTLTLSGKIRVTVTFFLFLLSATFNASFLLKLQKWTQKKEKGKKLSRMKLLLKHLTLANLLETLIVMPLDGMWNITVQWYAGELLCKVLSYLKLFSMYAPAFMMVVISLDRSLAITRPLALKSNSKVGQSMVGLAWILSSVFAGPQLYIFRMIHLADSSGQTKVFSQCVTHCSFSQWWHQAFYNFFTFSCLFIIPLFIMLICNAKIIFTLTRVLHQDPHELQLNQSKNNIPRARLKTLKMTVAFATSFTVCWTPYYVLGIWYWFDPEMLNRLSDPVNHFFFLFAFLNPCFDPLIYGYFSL
Chain of Muscarinic acetylcholine receptor M1 (Homo sapiens) (P11229 whole entry, looked up): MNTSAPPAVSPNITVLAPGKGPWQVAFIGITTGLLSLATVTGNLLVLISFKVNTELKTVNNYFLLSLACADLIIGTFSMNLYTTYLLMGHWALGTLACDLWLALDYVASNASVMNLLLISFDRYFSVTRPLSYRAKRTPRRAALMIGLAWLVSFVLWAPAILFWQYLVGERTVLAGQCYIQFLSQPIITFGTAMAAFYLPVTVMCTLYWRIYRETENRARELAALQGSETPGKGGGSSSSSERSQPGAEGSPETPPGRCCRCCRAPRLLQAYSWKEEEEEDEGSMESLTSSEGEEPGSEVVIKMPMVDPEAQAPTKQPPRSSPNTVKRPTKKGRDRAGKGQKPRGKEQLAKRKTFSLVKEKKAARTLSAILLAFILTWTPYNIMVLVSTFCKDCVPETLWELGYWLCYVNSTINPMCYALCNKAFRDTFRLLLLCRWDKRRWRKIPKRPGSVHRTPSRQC

CC(=O)OCC(=O)[C@@]1(OC(C)=O)[C@@H](C)C[C@H]2[C@@H]3C[C@H](F)C4=CC(=O)C=C[C@]4(C)[C@@]3(F)[C@@H](O)C[C@@]21C
inactive: [1] | [2] | [3] | [4] | [5] | [6] | [7] | [8] | [9] | [10] | [11] | [12]

CC(COc1ccccc1)NC(C)C(O)c1ccc(O)cc1 (stereo not drawn)
inactive: [1] | [2] | [3] | [4] | [5] | [6] | [7] | [8] | [9] | [10] | [13] | [14] | [15] | [16]
active: [12] 23.7 µM

CN(C)c1ccc(CCO)cc1
inactive: [1] | [3] | [4] | [5] | [6] | [7] | [8] | [9] | [10] | [17] | [18] | [13] | [15] | [11] | [19] | [12]
active: [2] 27.1 µM

N[C@H]1CN(c2c(F)cc3c(=O)c(C(=O)O)cn(C4C[C@H]4F)c3c2Cl)CC12CC2 (stereo partly drawn)
inactive: [1] | [2] | [3] | [4] | [5] | [6] | [7] | [8] | [9] | [10] | [18] | [13] | [14] | [19] | [12]

O=C(CCCl)NCCc1ccccc1
inactive: [1] | [2] | [3] | [4] | [5] | [6] | [7] | [8] | [9] | [10] | [18] | [13] | [14] | [15] | [16] | [12]

O=C(O)C1(C(=O)O)CCC1.[NH2-].[NH2-].[Pt+2]
inactive: [1] | [2] | [3] | [4] | [5] | [6] | [7] | [8] | [9] | [10] | [17] | [18] | [20] | [16] | [12]

C=CCCCCCCCCC=O
inactive: [1] | [2] | [3] | [4] | [5] | [6] | [7] | [8] | [9] | [10] | [18] | [13] | [14] | [16] | [19] | [12]

O=C(O)c1cccc(Oc2ccccc2)c1
inactive: [1] | [2] | [3] | [4] | [5] | [6] | [7] | [8] | [9] | [10] | [17] | [18] | [13] | [14] | [16] | [19] | [12]
